The source of these data is PMC12820563, “FoxP3 forms a head-to-head dimer in vivo and stabilizes its multimerization on adjacent microsatellites”.

Whole data set: some 16,000 sequences, median “rpm ratio (pull-down/input)” near 0.94, cut for the highest 2% near 1.7. Many of the other results were omitted from the sample, so the highest values are more common in it than they were.

This assay deals with T1, MBP-FoxP1dN (Mus musculus, UniProt P58462 326-579).
T1 sequence: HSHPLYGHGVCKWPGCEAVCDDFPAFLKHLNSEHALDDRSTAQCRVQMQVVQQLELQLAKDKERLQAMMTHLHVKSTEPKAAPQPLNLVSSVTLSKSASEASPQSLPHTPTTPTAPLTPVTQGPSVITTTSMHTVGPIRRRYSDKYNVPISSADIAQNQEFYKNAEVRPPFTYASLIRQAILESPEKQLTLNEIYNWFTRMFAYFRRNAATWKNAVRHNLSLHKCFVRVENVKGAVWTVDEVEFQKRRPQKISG
Description: PD-seq (MBP pull-down with sequencing); 20 mM Tris-HCl pH 7.5, 100 mM NaCl, 1.5 mM MgCl2, 0.4 uM protein, 0.1 uM dsDNA library, 30 min, room temperature, amylose pull-down; high values mean tight binding. The conditions noted are these: protein: recombinant; tags: His6-MBP; chain copies: 2; dsDNA, one strand shown. The procedure, abridged:
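Binding is the reads-per-million enrichment of pull-down relative to input, pooled across replicates. For this, 0.4 µM His6-MBP-tagged mouse FoxP3 or FoxP1 fragment lacking the N-terminus, made in E. coli, was incubated with 0.1 µM Klenow-filled double-stranded degenerate DNA library for 30 min at room temperature in Tris pH 7.5 buffer with NaCl and MgCl2. Complexes bound to amylose resin were washed three times before proteinase K released the DNA for PCR barcoding and Illumina sequencing.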
“GATGATTGTTCTCCCAGCTGATGAATTTATTGATTCGAGTAAACAAATTTTCCTAATCTTTCTGTTCAAGCGCCATCTAC”: the binding signal is 1.86 RPM ratio (pull-down/input).

For the sequence “GATGATTGTTCTCCCAGCTGATGAATTCATGTTTTCGAGTAAACAAATTTTCCTAATCTTTCTGTTCAAGCGCCATCTAC”, the binding signal was 2.2 RPM ratio (pull-down/input).

“GATGATTGTTCTCCCAGCTGATGAATTGCGTACCTCGAGTAAACAAATTTTCCTAATCTTTCTGTTCAAGCGCCATCTAC”: the binding signal was 1.09 RPM ratio (pull-down/input).

In the case of “GATGATTGTTCTCCCAGCTGATGAATTAAACAGATCGAGTAAACAAATTTTCCTAATCTTTCTGTTCAAGCGCCATCTAC”, the binding signal was 1.27 RPM ratio (pull-down/input).

For the sequence “GATGATTGTTCTCCCAGCTGATGAATTCTCATGTTCGAGTAAACAAATTTTCCTAATCTTTCTGTTCAAGCGCCATCTAC”, the binding signal is 0.861 RPM ratio (pull-down/input).

With “GATGATTGTTCTCCCAGCTGATGAATTCTATTTGTCGAGTAAACAAATTTTCCTAATCTTTCTGTTCAAGCGCCATCTAC”, the binding signal is 2.3 RPM ratio (pull-down/input).

For the sequence “GATGATTGTTCTCCCAGCTGATGAATTTTTGATGTCGAGTAAACAAATTTTCCTAATCTTTCTGTTCAAGCGCCATCTAC”, the binding signal was 1.3 RPM ratio (pull-down/input).

For “GATGATTGTTCTCCCAGCTGATGAATTTGAGCTTTCGAGTAAACAAATTTTCCTAATCTTTCTGTTCAAGCGCCATCTAC”, the binding signal is 0.854 RPM ratio (pull-down/input).

Take “GATGATTGTTCTCCCAGCTGATGAATTGACGCCATCGAGTAAACAAATTTTCCTAATCTTTCTGTTCAAGCGCCATCTAC”: the binding signal was 1.24 RPM ratio (pull-down/input).

As for “GATGATTGTTCTCCCAGCTGATGAATTTGTTATATCGAGTAAACAAATTTTCCTAATCTTTCTGTTCAAGCGCCATCTAC”, the binding signal was 1.5 RPM ratio (pull-down/input).

Consider “GATGATTGTTCTCCCAGCTGATGAATTAAACATATCGAGTAAACAAATTTTCCTAATCTTTCTGTTCAAGCGCCATCTAC”, for which the binding signal is 1.4 RPM ratio (pull-down/input).

As to “GATGATTGTTCTCCCAGCTGATGAATTGTTGTTGTCGAGTAAACAAATTTTCCTAATCTTTCTGTTCAAGCGCCATCTAC”, the binding signal was 3.2 RPM ratio (pull-down/input).

Turning to “GATGATTGTTCTCCCAGCTGATGAATTTGTGTCGTCGAGTAAACAAATTTTCCTAATCTTTCTGTTCAAGCGCCATCTAC”, the binding signal was 1.23 RPM ratio (pull-down/input).

As to “GATGATTGTTCTCCCAGCTGATGAATTCACCTACTCGAGTAAACAAATTTTCCTAATCTTTCTGTTCAAGCGCCATCTAC”, the binding signal was 0.921 RPM ratio (pull-down/input).

On to “GATGATTGTTCTCCCAGCTGATGAATTGTTTTGCTCGAGTAAACAAATTTTCCTAATCTTTCTGTTCAAGCGCCATCTAC”, for which the binding signal is 1.95 RPM ratio (pull-down/input).

In the case of “GATGATTGTTCTCCCAGCTGATGAATTTTGCTCCTCGAGTAAACAAATTTTCCTAATCTTTCTGTTCAAGCGCCATCTAC”, the binding signal was 0.907 RPM ratio (pull-down/input).

Regarding “GATGATTGTTCTCCCAGCTGATGAATTCTTTATGTCGAGTAAACAAATTTTCCTAATCTTTCTGTTCAAGCGCCATCTAC”, the binding signal is 1.04 RPM ratio (pull-down/input).

For the sequence “GATGATTGTTCTCCCAGCTGATGAATTAATATTGTCGAGTAAACAAATTTTCCTAATCTTTCTGTTCAAGCGCCATCTAC”, the binding signal was 2.15 RPM ratio (pull-down/input).

Turning to “GATGATTGTTCTCCCAGCTGATGAATTTTATTAGTCGAGTAAACAAATTTTCCTAATCTTTCTGTTCAAGCGCCATCTAC”, the binding signal was 1.28 RPM ratio (pull-down/input).

For “GATGATTGTTCTCCCAGCTGATGAATTTTGTACATCGAGTAAACAAATTTTCCTAATCTTTCTGTTCAAGCGCCATCTAC”, the binding signal was 1.22 RPM ratio (pull-down/input).

As to “GATGATTGTTCTCCCAGCTGATGAATTCTGCCCGTCGAGTAAACAAATTTTCCTAATCTTTCTGTTCAAGCGCCATCTAC”, the binding signal is 0.815 RPM ratio (pull-down/input).

“GATGATTGTTCTCCCAGCTGATGAATTAGTTTTATCGAGTAAACAAATTTTCCTAATCTTTCTGTTCAAGCGCCATCTAC”: the binding signal was 1.02 RPM ratio (pull-down/input).

In the case of “GATGATTGTTCTCCCAGCTGATGAATTAACAACATCGAGTAAACAAATTTTCCTAATCTTTCTGTTCAAGCGCCATCTAC”, the binding signal is 2.17 RPM ratio (pull-down/input).

Turning to “GATGATTGTTCTCCCAGCTGATGAATTATTTTGTTCGAGTAAACAAATTTTCCTAATCTTTCTGTTCAAGCGCCATCTAC”, the binding signal is 1.32 RPM ratio (pull-down/input).

Take “GATGATTGTTCTCCCAGCTGATGAATTTCTGCAGTCGAGTAAACAAATTTTCCTAATCTTTCTGTTCAAGCGCCATCTAC”: the binding signal was 0.883 RPM ratio (pull-down/input).

With “GATGATTGTTCTCCCAGCTGATGAATTCAGGGGGTCGAGTAAACAAATTTTCCTAATCTTTCTGTTCAAGCGCCATCTAC”, the binding signal was 0.723 RPM ratio (pull-down/input).

“GATGATTGTTCTCCCAGCTGATGAATTGGAAGGCTCGAGTAAACAAATTTTCCTAATCTTTCTGTTCAAGCGCCATCTAC”: the binding signal is 0.76 RPM ratio (pull-down/input).

With “GATGATTGTTCTCCCAGCTGATGAATTTGTATTCTCGAGTAAACAAATTTTCCTAATCTTTCTGTTCAAGCGCCATCTAC”, the binding signal is 1.44 RPM ratio (pull-down/input).

As to “GATGATTGTTCTCCCAGCTGATGAATTATGTGAATCGAGTAAACAAATTTTCCTAATCTTTCTGTTCAAGCGCCATCTAC”, the binding signal is 1.14 RPM ratio (pull-down/input).

“GATGATTGTTCTCCCAGCTGATGAATTGAGATTTTCGAGTAAACAAATTTTCCTAATCTTTCTGTTCAAGCGCCATCTAC”: the binding signal is 0.923 RPM ratio (pull-down/input).

In the case of “GATGATTGTTCTCCCAGCTGATGAATTATTATTATCGAGTAAACAAATTTTCCTAATCTTTCTGTTCAAGCGCCATCTAC”, the binding signal was 2.52 RPM ratio (pull-down/input).

As to “GATGATTGTTCTCCCAGCTGATGAATTCCCGTTTTCGAGTAAACAAATTTTCCTAATCTTTCTGTTCAAGCGCCATCTAC”, the binding signal was 0.97 RPM ratio (pull-down/input).

On to “GATGATTGTTCTCCCAGCTGATGAATTTTGGCGATCGAGTAAACAAATTTTCCTAATCTTTCTGTTCAAGCGCCATCTAC”, for which the binding signal was 0.955 RPM ratio (pull-down/input).
